SENP8 block-1 = inhibitors of human SENP8 protease; Q96LD8; purified SENP8, Z-RLRGG-aminoluciferin cleavage, luminescence; inhibition, % at 10 µM; 1.2% of 330,000 active; in the data active = inhibition above about 50%
SENP8 block-2 = SENP8 (human) protease inhibition | Q96LD8 | recombinant SENP8, Nedd8 substrate fluorescence | inhibition, % at 20 µM | 0.64% of 360,000 active; in the data active = inhibition mostly above about 40%, no sharp cut-off; inactive = mostly below about 27%
SENP7 inh = SENP7 protease inhibition. inhibition, % at 5 µM. Q9BQF6. recombinant SENP7, Z-RLRGG-aminoluciferin luminescence, 40 min. 1.5% of 330,000 active;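 active = inhibition above about 50% at the single test dose, limit read from the data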;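 also: plate controls were DMSO with enzyme for no effect and no enzyme buffer wells for full effect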
AHR activator = activates the human aryl hydrocarbon receptor. P35869. AHR-responsive luciferase reporter cells, luminescence. activation, % at 5 µM. 2.5% of 320,000 active; in the data active = activation above about 47%;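 also: 0% = vehicle wells and 100% = reference agonist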
Target sequence (P35869 whole entry, looked up): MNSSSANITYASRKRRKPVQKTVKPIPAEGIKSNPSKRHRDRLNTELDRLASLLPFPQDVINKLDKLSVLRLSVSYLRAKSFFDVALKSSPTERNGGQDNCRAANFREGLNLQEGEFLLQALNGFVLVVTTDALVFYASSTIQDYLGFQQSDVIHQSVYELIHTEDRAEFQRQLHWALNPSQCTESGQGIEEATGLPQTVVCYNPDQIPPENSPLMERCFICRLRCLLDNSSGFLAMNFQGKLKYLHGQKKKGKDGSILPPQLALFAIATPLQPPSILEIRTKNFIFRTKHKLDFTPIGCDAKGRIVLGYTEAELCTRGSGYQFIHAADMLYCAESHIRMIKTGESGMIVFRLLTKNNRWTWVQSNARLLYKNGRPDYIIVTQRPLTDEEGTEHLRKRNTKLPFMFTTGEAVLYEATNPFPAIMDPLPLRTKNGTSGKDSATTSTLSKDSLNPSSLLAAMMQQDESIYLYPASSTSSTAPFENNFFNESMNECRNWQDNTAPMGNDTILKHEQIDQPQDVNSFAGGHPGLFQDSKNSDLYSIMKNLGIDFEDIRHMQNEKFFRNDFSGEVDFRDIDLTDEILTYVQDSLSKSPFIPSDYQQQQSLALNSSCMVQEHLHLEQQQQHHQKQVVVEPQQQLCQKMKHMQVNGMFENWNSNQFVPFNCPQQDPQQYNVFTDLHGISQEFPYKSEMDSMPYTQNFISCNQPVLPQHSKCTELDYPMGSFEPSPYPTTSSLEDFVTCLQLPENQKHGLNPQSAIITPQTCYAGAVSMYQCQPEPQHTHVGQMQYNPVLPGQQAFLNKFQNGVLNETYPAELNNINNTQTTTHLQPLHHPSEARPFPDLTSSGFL
SENP6 block = SENP6 protease inhibition; Q9GZR1; Recombinant SENP6 catalytic domain, aminoluciferin luminescence; inhibition, % at 10 µM; 1.8% of 330,000 active; AID 2599;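 active = inhibition above about 50% at the single tested dose, limit read from the data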;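 also: plate controls were DMSO wells with enzyme for no effect and DMSO wells lacking enzyme for full effect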
EBI2 antag = EBI2 (human) antagonism; P32249; EBI2 beta-arrestin recruitment, luminescence, 7a,25-OHC stimulated; inhibition, % at 5 µM; 0.81% of 360,000 active; AID 651636; in the data active = inhibition above about 38%;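 also: enzyme fragment complementation signal reports receptor beta-arrestin coupling in cells; 0% = agonist plus DMSO wells and 100% = wells without agonist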
EBI2 antag conf = confirmation of human EBI2 receptor antagonists. shares compounds with EBI2 antag. EBI2 beta-arrestin luminescence, 7a,25-OHC antagonism. inhibition, % at 5 µM. 29% of 2,400 active. AID 651997;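 active = inhibition of at least 50%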
EBI2 agonist = counter-screen for EBI2 antagonists: EBI2 agonist activity; shares compounds with EBI2 antag; 2,400 tested, under 10 active; activation, % at 5 µM; EBI2-expressing cells, agonist mode, luminescence, 60 min; 0% vehicle, 100% 7α,25-dihydroxycholesterol control;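 active = activation of at least 50%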
bGal counter = inhibits E. coli beta-galactosidase, counter-screen for EBI2 antagonists | shares compounds with EBI2 antag | purified beta-galactosidase, luminescent Galacton Star, 15 min | inhibition, % at 5 µM | 1% of 2,400 active | AID 652176;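 active = replicate-average signal at least 3 plate SD below neutral wells, shown as high inhibition, flagging enzyme-inhibiting false positives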;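 also: 0% = DMSO wells with enzyme and 100% = wells lacking enzyme; higher means stronger loss of beta-gal luminescence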
* = called active by the depositor. Shown are actives, neighbours in structure and some others; about 5% of the full set was active somewhere.

Results for O=C(Nc1nnc([C@@H]2C[C@H](O)[C@@H](CO)O2)s1)c1cccs1 ?
SENP8 block-2: 0.8; EBI2 antag: -5.9

How did CCCOc1ccc(C(=O)Nc2cc(S(=O)(=O)N3CCOCC3)ccc2N2CCOCC2)cc1 do in these assays?
SENP8 block-1: -11.4; SENP8 block-2: 0.9; SENP7 inh: -7.7; AHR activator: -2.7; SENP6 block: -11.5; EBI2 antag: 1.2

What do the screens show for `Cc1cc(N2CCN(Cc3ccccc3)CC2)n2nc(C)c(-c3ccccc3)c2n1`?
SENP8 block-1: -5.5; SENP8 block-2: -275.5; SENP7 inh: -10.8; AHR activator: 4.9; SENP6 block: 6.0; EBI2 antag: 46.9*; EBI2 antag conf: 15.1; EBI2 agonist: -1.4; bGal counter: -20.9

Results for OCCCNc1cc(-c2ccccc2)nc2cc(-c3ccc(F)cc3)nn12 ?
SENP8 block-1: -0.3; SENP8 block-2: -433.9; SENP7 inh: 4.8; AHR activator: 1.6; SENP6 block: -4.6; EBI2 antag: 55.0*; EBI2 antag conf: 49.1; EBI2 agonist: -0.7; bGal counter: -6.3

Results for Cc1ccc(Oc2nc3ccccn3c(=O)c2/C=C(\C#N)C(=O)Nc2c(C)n(C)n(-c3ccccc3)c2=O)c(C)c1 ?
SENP8 block-1: -5.7; SENP8 block-2: -336.7; SENP7 inh: -8.9; AHR activator: 17.4; SENP6 block: -22.0; EBI2 antag: 63.4*; EBI2 antag conf: 58.2*; EBI2 agonist: 2.2; bGal counter: 2.8

What do the screens show for `O=C(Nc1cccc2ncccc12)c1ccc([N+](=O)[O-])o1`?
SENP8 block-1: 5.6; SENP8 block-2: 29.4; SENP7 inh: 7.5; AHR activator: -0.4; SENP6 block: -1.5; EBI2 antag: 13.8

How did CCNC(=O)C1(C)CCCN(C(=O)c2ccc(C(F)(F)F)nc2C)C1 (stereo unspecified) do in these assays?
SENP8 block-2: 8.3; EBI2 antag: 2.0

Results for Cc1cc(C)cc(NC(=O)C(=S)NCc2ccccc2)c1 ?
SENP8 block-1: -1.6; SENP8 block-2: 8.6; SENP7 inh: 4.3; AHR activator: 3.9; SENP6 block: -9.2; EBI2 antag: 10.2

What do the screens show for `O=C(NC12CC3CC(CC(C3)C1)C2)C1CC(=O)N(c2ccc(Br)cc2)C1` (stereo unspecified)?
SENP8 block-1: -2.3; SENP8 block-2: 19.5; SENP7 inh: 2.8; AHR activator: 3.4; SENP6 block: -8.2; EBI2 antag: 50.6*; EBI2 antag conf: 32.9; EBI2 agonist: 0.7; bGal counter: 4.5

How did O=S(=O)(c1ccc(NC(=S)Nc2ccc(OC(F)F)cc2)cc1)N1CCOCC1 do in these assays?
SENP8 block-1: 0.1; SENP8 block-2: -1.9; SENP7 inh: 9.0; AHR activator: -0.3; SENP6 block: 10.7; EBI2 antag: 49.1*; EBI2 antag conf: 44.8; EBI2 agonist: 0.2; bGal counter: -2.6

What do the screens show for `CC(C)C(NC(=O)c1ccccc1F)C(=O)NCc1ccc(F)cc1` (stereo unspecified)?
SENP8 block-1: 3.2; SENP8 block-2: 6.5; SENP7 inh: 1.8; AHR activator: -0.7; SENP6 block: -10.8; EBI2 antag: -0.3

Results for CN(C)c1ccc(/C=C2\CCC/C(=C\c3ccccc3)C2=O)cc1 ?
SENP8 block-2: 10.0; AHR activator: 0.0; EBI2 antag: 22.2

How did O=C(Nc1nnc(-c2cccnc2)s1)c1cccs1 do in these assays?
SENP8 block-1: 9.0; SENP8 block-2: -234.7; SENP7 inh: 16.1; AHR activator: 14.9; SENP6 block: -23.5; EBI2 antag: -1.7

Results for Clc1ccc(/C=C\c2nccc3c2[nH]c2ccccc23)cc1 ?
SENP8 block-2: -397.6; EBI2 antag: 64.8*; EBI2 antag conf: 45.4; EBI2 agonist: 1.4; bGal counter: 0.4

What do the screens show for `O=C(c1cc(-c2ccco2)on1)N1CCOCC1`?
SENP8 block-1: 9.8; SENP8 block-2: 9.8; SENP7 inh: 4.7; AHR activator: -1.7; SENP6 block: 5.2; EBI2 antag: 3.9

How did Fc1cccc(/C=N/Nc2nc3ccccc3[nH]2)c1 do in these assays?
SENP8 block-1: -13.6; SENP7 inh: 6.5; AHR activator: 2.1; SENP6 block: -11.9

Results for Cc1cc(C)c(S(=O)(=O)Nc2ccccc2-c2ccccc2)c(C)c1 ?
SENP8 block-1: -6.2; SENP8 block-2: 16.5; SENP7 inh: -1.4; AHR activator: 1.2; SENP6 block: -11.5; EBI2 antag: 57.1*; EBI2 antag conf: 27.9; EBI2 agonist: -0.2; bGal counter: 7.4

What do the screens show for `COCC1CCCCN1C(=O)c1ccc(OC2CCN(Cc3ccccn3)CC2)cc1` (stereo unspecified)?
SENP8 block-1: -1.7; SENP8 block-2: 8.6; SENP7 inh: 1.0; AHR activator: -2.4; SENP6 block: -3.5; EBI2 antag: 5.6

What do the screens show for `CCS(=O)(=O)Nc1cccc(-c2nc3cccnc3s2)c1C`?
SENP8 block-1: -2.0; SENP8 block-2: -75.9; SENP7 inh: 6.6; AHR activator: 25.7; SENP6 block: -1.7; EBI2 antag: -2.8

How did O=C(/C=C/c1ccc(Cl)cc1)N1CCN(c2ccccn2)CC1 do in these assays?
SENP8 block-1: -8.6; SENP8 block-2: 24.6; SENP7 inh: 4.0; AHR activator: 11.1; SENP6 block: -18.2; EBI2 antag: 93.1*; EBI2 antag conf: 80.5*; EBI2 agonist: -1.5; bGal counter: -8.1

Results for O=C1N=C(N2CCCCC2)S/C1=C\c1ccc(Cl)cc1 ?
SENP8 block-1: -21.5; SENP8 block-2: -3.4; SENP7 inh: -10.1; AHR activator: 30.3; SENP6 block: -10.7; EBI2 antag: 85.7*; EBI2 antag conf: 54.7*; EBI2 agonist: 0.1; bGal counter: 10.1

What do the screens show for `O=C(/C=C/c1ccc(Br)cc1)NCc1cccs1`?
SENP8 block-1: -20.5; SENP8 block-2: 3.8; SENP7 inh: -2.0; AHR activator: 17.9; SENP6 block: 20.3; EBI2 antag: 64.8*; EBI2 antag conf: 48.1; EBI2 agonist: 0.2; bGal counter: 4.3
